The results in this text go back to PubChem BioAssay (NCATS).

Inconclusive results are not listed. Activity calls are given as the source filed them. Unless noted, calls come from the whole dose curve; as a rule, active = well fitted inhibition curve with a large enough effect; inconclusive = small, poorly fitted or top-dose-only effect; inactive = flat fitted curve, though single readings scatter. Peptide text beside a SMILES is read from it.

The nature of assay [1]: qHTS drug screen for cell cycle checkpoint inhibitors in PARPi-resistant BRCA-mutant ovarian cancer cell lines. (AID 1963452; calls by dose curve). The note with it: PEO1/OlaR viability, CellTiter-Glo luminescence, 96 h, stronger effect = lower value. In a few lines: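 PEO1, PEO4 and PEO1/OlaR ovarian cancer cells, 600 per well, exposed 96 h at 37C to a dilution series. Viability read by CellTiter-Glo luminescence, normalized to DMSO and empty wells; activity summarized as Z-AUC.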

Assay [2] in a line: qHTS profiling for inhibitors of Plasmodium falciparum proliferation (AID 504749).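 For activity, negative = inhibition: 0% = DMSO vehicle and full inhibition = artemisinin control.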 Note: nearly all actives have a fitted effect of over 60% in size. Note: potency is the fitted concentration of half-maximal effect. The note with it: P. falciparum in erythrocytes, SYBR Green DNA, 72 h. In a few lines: (§1)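 Three-day growth assay of blood-stage parasites in erythrocytes (0.3% parasitemia, 2.5% hematocrit) at 37 C, 5% CO2, quantified by SYBR Green DNA staining after overnight detergent lysis.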
A further assay relates to AA1029. The assay is described as above. The conditions noted are these: P. falciparum in erythrocytes, SYBR Green DNA, 72 h; series mostly up to 28.7 µM. In a few lines:
as §1

For a further assay, the system named is AS120. Described as above. The note with it: P. falciparum in erythrocytes, SYBR Green DNA, 72 h; series mostly up to 28.7 µM. The method in brief: as §1
Another assay has as its system ATS189. The assay is described as above. The note with it: P. falciparum in erythrocytes, SYBR Green DNA, 72 h; series mostly up to 28.7 µM. The method in brief:
as §1

In another assay the test system is ATS95. Described as above. The conditions noted are these: P. falciparum in erythrocytes, SYBR Green DNA, 72 h; series mostly up to 28.7 µM. The method in brief:
as §1

The subject of a further assay is C2A. Described as above. The note with it: P. falciparum in erythrocytes, SYBR Green DNA, 72 h; series mostly up to 28.7 µM. The method in brief: as §1
A further assay has as its system CP185. The description is as above. The note with it: P. falciparum in erythrocytes, SYBR Green DNA, 72 h; series mostly up to 28.7 µM. In a few lines:
as §1

The test system of the next assay is CP192. Described as above. The note with it: P. falciparum in erythrocytes, SYBR Green DNA, 72 h; series mostly up to 28.7 µM. In a few lines: as §1
The subject of the next assay is CP194. The description is as above. The note with it: P. falciparum in erythrocytes, SYBR Green DNA, 72 h; series mostly up to 28.7 µM. In a few lines: as §1
A further assay deals with CP201. Described as above. The conditions noted are these: P. falciparum in erythrocytes, SYBR Green DNA, 72 h; series mostly up to 28.7 µM. In a few lines: as §1
The next assay relates to CP203. The description is as above. The conditions noted are these: P. falciparum in erythrocytes, SYBR Green DNA, 72 h; series mostly up to 28.7 µM. The method in brief:
as §1

Another assay has as its system CP211. The assay is described as above. The conditions noted are these: P. falciparum in erythrocytes, SYBR Green DNA, 72 h; series mostly up to 28.7 µM. In a few lines:
as §1

The next assay has as its system CP215. The assay is described as above. The note with it: P. falciparum in erythrocytes, SYBR Green DNA, 72 h; series mostly up to 28.7 µM. The method in brief:
as §1

The test system of another assay is CP217. The assay is described as above. The conditions noted are these: P. falciparum in erythrocytes, SYBR Green DNA, 72 h; series mostly up to 28.7 µM. The method in brief:
as §1

A short description of assay [3]: qHTS for identification of novel therapeutic agents for treatment of microphthalmiaassociated transcription factor (MiT) renal cell carcinoma (RCC) (AID 1963991). The conditions noted are these: CellTiter-Glo, 48 h, stronger effect = lower value. The method in brief:
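Viability of three TFE3-fusion renal carcinoma lines measured by CellTiter-Glo after 48 h treatment with each of 1912 compounds at 11 concentrations. Responses scaled between DMSO (100%) and empty wells (0%) before curve fitting.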
Background: qHTS replaces the single test concentration by a dilution series.

The subject of the next assay is 7G8. Nature of the assay: qHTS profiling for inhibitors of Plasmodium falciparum proliferation (AID 504749).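 For activity, negative = inhibition: 0% = DMSO vehicle and full inhibition = artemisinin control.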 Note: nearly all actives have a fitted effect of over 60% in size. Note: potency is the fitted concentration of half-maximal effect. The conditions noted are these: P. falciparum in erythrocytes, SYBR Green DNA, 72 h; series mostly up to 28.7 µM. In a few lines:
as §1

Another assay has as its system CP191. The description is as above. The note with it: P. falciparum in erythrocytes, SYBR Green DNA, 72 h; series mostly up to 28.7 µM. The method in brief: as §1
The next assay has as its system 3D7. The description is as above. The conditions noted are these: P. falciparum in erythrocytes, SYBR Green DNA, 72 h; series mostly up to 28.7 µM. The method in brief:
as §1

Setting [4] is: measured here: PEO1 parental Z-AUC.
[5] abbreviates: at 28.7 µM (top of the series), parasite line A.
Setting [6] is: at 28.7 µM (top of the series), parasite line B.
Where [7] appears, read: TFE3-RCC UOK109 viability, measured here: UOK109 Z-AUC.
[8] abbreviates: TFE3-RCC viability, measured here: UOK124 Z-AUC.
Where [9] appears, read: TFE3-RCC viability, measured here: UOK145 Z-AUC.

Take `COC1=C(OC)C(=O)C(CCCCCCCCCCO)=C(C)C1=O`: the Z-AUC in assay [1] is -0.864 (inactive); in assay [1] (setting [4]), -1.14; in assay [1] (measured here: PEO4 Z-AUC), -0.303. Also, the activity, negative = inhibition is -28.8% (inactive) in assay [2] (setting [5]) and -11.7% (inactive) in assay [2] (setting [6]). For the same molecule, the Potency entry with AA1029, in the assay with AS120, with ATS189, in the assay on ATS95, in the assay with C2A and with CP185 was “inactive” throughout. The Potency result with CP192, in the assay with CP194, in the assay on CP201, in the assay on CP203, in the assay on CP211 and in the assay on CP215 was “inactive” each time. Moreover, the Potency result in the assay with CP217 is “inactive”.

With `NNc1nncc2ccccc12`, the Z-AUC in [1] was 0.571 (inactive); in [1] (setting [4]), 0.709; in assay [1] (measured here: PEO4 Z-AUC), 0.892. Moreover, the z-score in assay [3] (setting [7]) is -0.0991; in assay [3] (setting [8]) it was 0.525; in assay [3] (setting [9]), 0.517. In addition, the activity, negative = inhibition in [2] (at 12.8 µM (top of the series), parasite line A) was -1.16% (inactive); in assay [2] (at 12.8 µM (top of the series), parasite line B), -10.3% (inactive). In addition, the Potency in the assay with 7G8 was 891 nM (active); in the assay on ATS189 it was 3550 nM (active); in the assay with CP191, 3550 nM (active). For the same molecule, the Potency entry in the assay on AA1029, with ATS95, with C2A, in the assay on CP185, with CP192 and in the assay on CP194 was “inactive” throughout. Moreover, the Potency entry with CP201, with CP211 and in the assay with CP217 was “inactive” throughout.

Regarding `c1ccc2[nH]c(-c3cscn3)nc2c1`, the results for the Z-AUC in assay [1], in [1] (setting [4]) and in assay [1] (measured here: PEO4 Z-AUC) were -1.4 (inactive), -0.204 and 0.0577, respectively. The z-score was -0.345 in assay [3] (setting [7]), 0.601 in [3] (setting [8]) and -0.852 in assay [3] (setting [9]). Moreover, the activity, negative = inhibition in assay [2] (setting [6]) was -25.8% (inactive). Moreover, the Potency entry with 3D7, in the assay with 7G8, in the assay on AA1029, in the assay with AS120, in the assay with ATS95 and in the assay with C2A was “inactive” in each case. Moreover, the Potency result with CP191, with CP192, in the assay with CP194, with CP201, in the assay on CP203 and with CP211 was “inactive” throughout. The Potency result in the assay with CP215 and with CP217 was “inactive” in each case.

On to `CC1=C(C)C(=O)C(C(CCCCCC(=O)O)c2ccccc2)=C(C)C1=O` (stereo not given), for which the Z-AUC is 0.121 (inactive) in [1], 0.192 in assay [1] (setting [4]) and 0.237 in assay [1] (measured here: PEO4 Z-AUC). In addition, the z-score was 0.248 in assay [3] (setting [7]), 0.105 in assay [3] (setting [8]) and -0.311 in [3] (setting [9]). In addition, the activity, negative = inhibition is -13.8% (inactive) in assay [2] (setting [5]) and -26.9% (inactive) in assay [2] (setting [6]). Besides, the Potency entry with 7G8, in the assay on AA1029, with ATS95, with CP185, in the assay with CP191 and in the assay with CP192 was “inactive” throughout. For the same molecule, the Potency result in the assay with CP201 was “inactive”.

In the case of `COC(=O)[C@H](Cc1ccccc1)NC(=O)[C@@H](N)CC(=O)O` (H-Asp-Phe-OMe), the figures for the Z-AUC in assay [1], in [1] (setting [4]) and in assay [1] (measured here: PEO4 Z-AUC) were 0.187 (inactive), 0.0667 and 0.437, respectively. In addition, the activity, negative = inhibition is 5.55% (inactive) in assay [2] (setting [5]) and 9.71% (inactive) in [2] (setting [6]). In addition, the Potency entry in the assay with 3D7, in the assay with 7G8, in the assay on AA1029, in the assay with AS120, with ATS189 and in the assay with ATS95 was “inactive” each time. Besides, the Potency entry with C2A, in the assay with CP185, in the assay with CP191, in the assay with CP192, in the assay on CP194 and in the assay with CP201 was “inactive” in each case. Further, the Potency result in the assay on CP211, with CP215 and in the assay with CP217 was “inactive” throughout.

`CN(C)c1ccc2nc3ccc(=[N+](C)C)cc-3sc2c1`: the Z-AUC in [1] was -0.652 (inactive); in [1] (setting [4]), -0.738; in assay [1] (measured here: PEO4 Z-AUC), -0.606. Further, the Potency was 44.7 nM (active) in assay [2] (parasite line A); 63.1 nM (active) in assay [2] (parasite line B); 39.8 nM (active) in the assay with 3D7; 2.8 nM (active) in the assay on 7G8; 79.4 nM (active) with AA1029; 63.1 nM (active) in the assay with AS120. In addition, the Potency was 79.4 nM (active) in the assay on ATS189; 70.8 nM (active) in the assay with ATS95; 141 nM (active) in the assay with C2A; 89.1 nM (active) in the assay on CP185; 79.4 nM (active) in the assay with CP191; 67.5 nM (active) in the assay with CP192. The Potency is 75.7 nM (active) in the assay with CP194; 67.5 nM (active) in the assay on CP201; 33.8 nM (active) in the assay on CP203; 60.1 nM (active) in the assay on CP211; 120 nM (active) in the assay on CP215; 89.1 nM (active) in the assay on CP217.
